# Laboratory results reported in PubChem BioAssay.
# Unmarked numbers belong to inactive results. Activity calls are given as the source filed them.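 The calls were made as follows: active = growth inhibition above 50% at the single 2 µM test dose, taken to imply half-maximal potency below 2 µM; inactive = the rest.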
# Assay: antimalarial activity against Dd2 strain (AID 2302);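 also: 0% = DMSO untreated growth and 100% = chloroquine plus artemisinin killed control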
# Conditions: P. falciparum Dd2 in RBCs, LDH growth readout, 72 h; at 2 µM; hits give high values
row,SMILES,growth inhibition
1,CCCCCCCCn1ccc(=N)cc1,84% (active)
2,CC(C)N1CCCN(C(=O)C2CCN(c3ccc(C(=O)N4CCCC4)cn3)CC2)CC1,12%
3,COc1ccc2nc(C)cc(Nc3ccc(Oc4ccc5ccccc5c4)c(Cl)c3)c2c1,99% (active)
4,CCOc1ccc2c(NN=Cc3cccc(Cl)c3)cc(C)nc2c1,34%
5,Nc1nc(N)c2cc(Sc3ccc4ccccc4c3)ccc2n1,92% (active)
6,COC(=O)c1ccc2nc(-c3ccc(/C=C/C(=O)NC4CCN(Cc5ccccc5)CC4)cc3)[nH]c2c1,88% (active)
7,O=C(NC1CC1)c1cnc(N2CCC(OCc3ccccc3)CC2)c(Cl)c1,71% (active)
8,C[C@@H](COc1ccc(-c2ccccc2)cc1)CON1C(N)=NC(N)=NC1(C)C,96% (active)
9,Cc1ccc2nc(Nc3ccc(Nc4nc5ccc(C)cc5[nH]4)c(C)c3)[nH]c2c1,94% (active)
10,Cc1cc(N2CCOCC2)nc2ccc(NC(=O)c3cccc([N+](=O)[O-])c3)cc12,37%
11,Cc1cc(C2CCN(CCCCNC(=O)c3ccc(NC(=O)c4ccc(Cl)cc4)cc3)CC2)c(C)cc1OCc1ccncc1,92% (active)
12,N#Cc1ccc(C=Cc2nccc3c2[nH]c2ccccc23)cc1,28%
13,Cc1ccc(F)cc1-c1cc(N2CCCN(C(=O)c3ccc(Br)o3)CC2)ncn1,91% (active)
14,CS(=O)(=O)c1cc2c(Nc3ccc(N4CCOCC4)cc3)c(C(N)=O)cnc2cc1Br,89% (active)
15,Cc1ccc(Cn2ncc(N3CCC(N)CC3)c(Cl)c2=O)cc1NC(=O)Nc1ccc(-c2ccccc2)cc1,25%
